“And” between values parts separate entries of the source, which are not always exact repeats. Equal values may be shown once. Records with an inconclusive call do not appear. A structure can be active in one record and inactive in another. Values without a mark were called inactive. The source made the active and inactive calls. Calls follow the shape of the dose curve; as a rule, active = well fitted curve in the direction sought with a large enough effect; inconclusive = small, poorly fitted or top-dose-only effect, or another doubt; inactive = no such curve, though single readings can be large; an effect the other way counts as inactive or inconclusive. Where a SMILES comes first, the peptide text is derived from it. Bridges are numbered along the chain shown (N, C = ends). [ ]: non-standard residue; d: D form. The star is where a group is joined. Dab(CH2SO3H) = N[C@@H](CCNCS(=O)(=O)O)C(=O)O; X3 = CC[C@@H](C)CCCCC(=O)*; Dab = NCC[C@H](N)C(=O)O

One test relates to CRL-7250. Briefly: Cytotoxic Profiling of Annotated Libraries Using Quantitative High-Throughput Screening (AID 1296008). Also: nearly all actives have a fitted effect of over 60% in size. Also: potency is read from the fitted curve at half-maximal effect. As to max response: % is scaled to controls: 0 for no effect and ±100 for the full control effect. The following applies: Five cell lines viability, CellTiter-Glo ATP luminescence, 48-72 h; max response: active compounds read low. An outline of the steps: (§1)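 Compounds were pin-transferred onto cells and incubated 48 or 72 hr at 37 degree Celsius, 95% humidity. CellTiter-Glo was added, plates sat 10 min at room temperature, then ATP-coupled luminescence was imaged as the viability read-out.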

In another test the test system is HEK293. Described as above. Particulars: Five cell lines viability, CellTiter-Glo ATP luminescence, 48-72 h; max response: active compounds read low. Summed up: as §1
Test [1] has as its system HaCat. Described as above. Particulars: Five cell lines viability, CellTiter-Glo ATP luminescence, 48-72 h; max response: active compounds read low. Summed up:
as §1
In general terms: In ATP-based viability assays light output follows the ATP content of the culture.

For a further test, the system named is NIH3T3. The test is described as above. The following applies: Five cell lines viability, CellTiter-Glo ATP luminescence, 48-72 h; max response: active compounds read low. An outline of the steps: as §1
Test [2] deals with HACAT. The experiment in a line: qHTS assay to identify novel small-molecules to repurpose for Merkel cell carcinoma treatment (AID 1296009). Also: nearly all actives have a fitted effect of over 60% in size. Particulars: MCC and control cell lines, CellTiter-Glo viability, 72 h; at 44.8 µM (top of the series) unless noted. An outline of the steps:
(§2)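 Cells exposed to NPC (8-point) and MIPE (11-point) compound dilutions for 72 hr at 37 degree celsius; viability read by CellTiter-Glo luminescence, normalized to no-cell and DMSO in-plate controls.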
For orientation: In qHTS, concentration-response curves come from the screen itself.

The test system of the next test is C33A. Briefly: Primary qHTS to identify gynecologic anti-cancer compounds using libraries of approved drugs and bioactive compounds (AID 1345084). Also: % is scaled to controls: 0 for no effect and ±100 for the full control effect; nearly all actives have a fitted effect of over 55% in size. Particulars: Gynecologic cancer cell panel viability, ATPlite luminescence, 48 h; series mostly up to 57.5 µM. An outline of the steps: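 Measured: luminescence after ATPlite addition (15 min, RT). Exposure: 48 h, 37 C, 5% CO2.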

In a further test the test system is KB-3-1. Briefly: Cytotoxic Profiling of Annotated Libraries Using Quantitative High-Throughput Screening (AID 1296008). Also: nearly all actives have a fitted effect of over 60% in size. Also: potency is read from the fitted curve at half-maximal effect. As to max response: % is scaled to controls: 0 for no effect and ±100 for the full control effect. Particulars: Five cell lines viability, CellTiter-Glo ATP luminescence, 48-72 h; max response: active compounds read low. An outline of the steps:
as §1

Another test deals with HEK293T. Briefly: qHTS assay to identify novel small-molecules to repurpose for Merkel cell carcinoma treatment (AID 1296009). Also: nearly all actives have a fitted effect of over 60% in size. The following applies: MCC and control cell lines, CellTiter-Glo viability, 72 h; series mostly up to 44.8 µM. Summed up:
as §2

The test system of the next test is SC27B. Briefly: qHTS profiling for inhibitors of Plasmodium falciparum proliferation (AID 504749). Also: nearly all actives have a fitted effect of over 60% in size. Also: potency is read from the fitted curve at half-maximal effect. Particulars: P. falciparum in erythrocytes, SYBR Green DNA, 72 h; series mostly up to 28.7 µM. Summed up:
(§3)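 P. falciparum-infected erythrocytes (0.3% parasitemia, 2.5% hematocrit final) were exposed to compounds for 72 h at 37 C in 5% CO2, then lysed with SYBR Green buffer overnight at room temperature; parasite DNA fluorescence was normalized to artemisinin and DMSO controls.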

The next test concerns TAB109. The description is as above. Particulars: P. falciparum in erythrocytes, SYBR Green DNA, 72 h; series mostly up to 28.7 µM. Summed up: as §3
The subject of the next test is TAB113. Described as above. The following applies: P. falciparum in erythrocytes, SYBR Green DNA, 72 h; series mostly up to 28.7 µM. Summed up: as §3
In another test the test system is TAB165. Described as above. The following applies: P. falciparum in erythrocytes, SYBR Green DNA, 72 h; series mostly up to 28.7 µM. An outline of the steps: as §3
The subject of another test is W2. The test is described as above. Particulars: P. falciparum in erythrocytes, SYBR Green DNA, 72 h; series mostly up to 28.7 µM. Summed up: as §3

In the case of `CNc1nc(Nc2cnn([C@H]3CCN(C4COC4)C[C@@H]3F)c2Cl)ncc1C(F)(F)F`, the max response was -6.85% and -3.81% with CRL-7250; -26.9% in the test with NIH3T3. Besides, the Potency in the test with HEK293 is 23.1 µM (active) and 9.33 µM (active). Further, the result with HaCat [1] and in the test with HACAT [2] was inactive. Besides, in the test on C33A, the Potency result was “inactive”.

Take `NC(=O)[C@H]1CCCCc2c1[nH]c1ccc(Cl)cc21`: the result in the test with CRL-7250 and in the test with HEK293 was inactive. Further, the figures for the max response in the test on HaCat [1], in the test with KB-3-1 and with NIH3T3 were -14.2%, 7.59% and 4.7%, respectively. In addition, the Potency result with HEK293T and in the test with C33A was “inactive” each time.

As for `CC1(C)CC[C@]2(C(=O)O)CC[C@]3(C)C(=CCC4[C@@]5(C)CC[C@H](O[C@@H]6O[C@H](C(=O)O)[C@@H](O)[C@H](O)[C@H]6O)C(C)(CO)C5CC[C@]43C)C2C1` (some centres not stated), the max response in the test on CRL-7250 is 4.13%; with HaCat [1] it was -0.619%; with NIH3T3, -4.92%. Besides, the molecule was called inactive with HEK293 and in the test on KB-3-1. Moreover, the Potency result in the test on HEK293T and with C33A was “inactive” each time.

With `C[C@H]1CC[C@@]2(OC1)O[C@H]1CC3C4CC=C5C[C@H](O)C[C@@H](O[C@@H]6O[C@@H](C)[C@H](O)[C@@H](O)[C@H]6O[C@@H]6O[C@@H](C)[C@H](O)[C@@H](O)[C@H]6O)[C@]5(C)C4CC[C@]3(C)[C@H]1[C@@H]2C` (some centres not stated), the max response with CRL-7250 is -7.49%; with HaCat [1] it was -9.03%; in the test with NIH3T3, 0.342%. Also, the result in the test with HEK293 and in the test with KB-3-1 was inactive. The Potency result with HEK293T and in the test with C33A was “inactive” each time.

As for `NC(=O)c1ccc(OCC2NC(=O)C3CCCN3C2=O)cc1` (configuration not stated), the max response with CRL-7250 was -2.01%; with HaCat [1], -3.74%; with KB-3-1, 6.37%. Also, the call in the test on HEK293 and with NIH3T3 was inactive. Besides, the Potency entry in the test with HEK293T and with C33A was “inactive” in each case.

As to `CC(=O)N[C@H]1[C@H](O[C@H]2CC[C@@]3(C)C(CC[C@]4(C)C3CC=C3C5CC(C)(C)CC[C@]5(C(=O)O)[C@H](O[C@@H]5O[C@H](CO)[C@@H](O)[C@H](O)[C@H]5O)C[C@]34C)C2(C)C)O[C@H](CO[C@@H]2OC[C@H](O)[C@H](O)[C@H]2O[C@@H]2OC[C@@H](O)[C@H](O)[C@H]2O)[C@@H](O)[C@@H]1O` (some centres not stated), the molecule was classed as inactive with CRL-7250 and in the test with HEK293. The max response is -15.2% in the test with HaCat [1], 2.21% in the test on KB-3-1 and -4.54% in the test with NIH3T3. The outcome in the test on HEK293T is “inactive [at 9.27 µM]”. Moreover, in the test on C33A, the activity change, negative = cytotoxicity is -4.04% [at 11.6 µM].

As for `CO[C@@H]1[C@@H](O[C@@H]2O[C@H](C)[C@@H](O[C@H]3C[C@@](C)(O)[C@@H](OC(=O)CC(C)C)[C@H](C)O3)[C@H](N(C)C)[C@H]2O)[C@@H](CC=O)C[C@@H](C)C(=O)/C=C/C2OC2C[C@@H](C)OC(=O)C[C@H]1OC(C)=O` (some centres not stated), the max response in the test with KB-3-1 was 20.2%.

Regarding `CC1(C)C(C=C(Cl)Cl)C1C(=O)OCc1cccc(Oc2ccccc2)c1` (configuration not stated), the Potency result in the test with SC27B, in the test with TAB109, with TAB113 and in the test on TAB165 was “inactive” in each case. Moreover, in the test with KB-3-1, the max response is -12.6%.

With `CCCC(=O)O[C@]1(C(=O)COC(C)=O)CC[C@H]2[C@@H]3C[C@H](F)C4=CC(=O)C=C[C@]4(C)[C@@]3(F)[C@@H](O)C[C@@]21C`, the max response in the test with KB-3-1 was 20.2%.

For the molecule `CC(=O)O[C@]1(C(C)=O)CC[C@H]2[C@@H]3CCC4=CC(=O)CC[C@]4(C)[C@@]3(F)[C@@H](O)C[C@@]21C`, the max response with KB-3-1 is 28.7%.

As to `CC(=O)Oc1c(C)cc(OCC(O)CNC(C)C)c(C)c1C` (configuration not stated), the Potency result with SC27B, in the test with TAB109, in the test with TAB113 and with TAB165 was “inactive” each time. In addition, the max response with KB-3-1 was 4.82%.

`COC(=O)[C@H]1[C@H]2C[C@@H]3c4[nH]c5ccccc5c4CCN3C[C@H]2C[C@@H](OC(=O)c2cc(OC)c(OC)c(OC)c2)[C@@H]1OC`: the Potency is 355 nM (active) with SC27B; 398 nM (active) in the test with TAB109; 282 nM (active) in the test on TAB113; 178 nM (active) in the test with TAB165; 151 nM (active) in the test with W2; 7.31 µM (active) in the test on KB-3-1. Moreover, in the test on KB-3-1, the max response is -19.2%.

For the molecule `CC(C)NCC1CCc2cc(CO)c([N+](=O)[O-])cc2N1` (configuration not stated), the max response with KB-3-1 is 2.46%.

Turning to `OCCO[C@@H]1[C@@H](O)[C@H](O)[C@@H](CO)O[C@@H]1O`, the max response in the test on KB-3-1 is 22%.

In the case of `CCCCC(CC)COC(=O)CC(C(=O)OCC(CC)CCCC)S(=O)(=O)O` (configuration not stated), the max response in the test with KB-3-1 was -3.48% and -14.8%.

Regarding `CC1(C)O[C@@H]2C[C@H]3[C@@H]4CCC5=CC(=O)C=C[C@]5(C)[C@H]4[C@@H](O)C[C@]3(C)[C@]2(C(=O)CO)O1`, in the test with KB-3-1, the max response was -0.986%.

Turning to `CC1(C)S[C@@H]2[C@H](NC(=O)Cc3ccccc3)C(=O)N2[C@H]1C(=O)O`, in the test with KB-3-1, the max response is -8.27%.

For `CC(Oc1ccccc1)C(=O)N[C@@H]1C(=O)N2[C@@H]1SC(C)(C)[C@@H]2C(=O)O` (some centres not stated), the max response with KB-3-1 was -0.849%.

On to `COc1cc2c(cc1O)CCN[C@]21CS[C@@H]2c3c(OC(C)=O)c(C)c4c(c3[C@H](COC1=O)N1[C@@H]2[C@H]2c3c(cc(C)c(OC)c3O)C[C@@H]([C@@H]1O)N2C)OCO4`, for which the Potency with KB-3-1 was 5.2 nM (active) and 28.2 nM (active).

As for `C=CC1=C(C)C2=CC3=NC(=C(CC(=O)[O-])C4=NC(=C(C)C4=C([O-])[O-])C=c4[n-]c(c(C)c4CC)=CC1=N2)C(CCC(=O)[O-])C3C.[Cu+2].[Na+].[Na+].[Na+]` (configuration not stated), the max response in the test with KB-3-1 was -6.08%.

In the case of `C[C@H](CCC(=O)O)[C@H]1CC[C@H]2[C@@H]3[C@H](O)C[C@@H]4C[C@H](O)CC[C@]4(C)[C@H]3CC[C@]12C`, the max response in the test with KB-3-1 was 0.682%.

Turning to `N[C@H](C(=O)O)[C@@H]1CC(Cl)=NO1`, the Potency in the test on KB-3-1 is 20.6 µM (active).

As for `CC[C@@H](C)CCCCC(=O)N[C@@H](CCNCS(=O)(=O)O)C(=O)N[C@H](C(=O)N[C@@H](CCNCS(=O)(=O)O)C(=O)N[C@H]1CCNC(=O)[C@H]([C@@H](C)O)NC(=O)[C@H](CCNCS(=O)(=O)O)NC(=O)[C@H](CCNCS(=O)(=O)O)NC(=O)[C@H](CC(C)C)NC(=O)[C@@H](CC(C)C)NC(=O)[C@H](CCNCS(=O)(=O)O)NC1=O)[C@@H](C)O` (X3-[Dab(CH2SO3H)]T[Dab(CH2SO3H)][Dab][Dab(CH2SO3H)][dL]L[Dab(CH2SO3H)][Dab(CH2SO3H)]T; lactam 4-C), the max response with KB-3-1 was 9.65%.

The values are drawn from PubChem BioAssay (NCATS).
